Source: PubChem BioAssay
Most compounds without a hit are left out; they make up all but 7.3% or so of the library.
FLuc modulator: firefly luciferase modulation, counter-screen for miR-21 project; P08659; purified FLuc, Km substrates, luminescence inhibition; Potency, µM (titrated, usually from 57.5 µM), most hits filed as inhibitors; hit rate 6.9% among 360,000; AID 588342; further: nearly all actives have a fitted effect of over 55% in size
Target sequence (P08659 whole entry, looked up): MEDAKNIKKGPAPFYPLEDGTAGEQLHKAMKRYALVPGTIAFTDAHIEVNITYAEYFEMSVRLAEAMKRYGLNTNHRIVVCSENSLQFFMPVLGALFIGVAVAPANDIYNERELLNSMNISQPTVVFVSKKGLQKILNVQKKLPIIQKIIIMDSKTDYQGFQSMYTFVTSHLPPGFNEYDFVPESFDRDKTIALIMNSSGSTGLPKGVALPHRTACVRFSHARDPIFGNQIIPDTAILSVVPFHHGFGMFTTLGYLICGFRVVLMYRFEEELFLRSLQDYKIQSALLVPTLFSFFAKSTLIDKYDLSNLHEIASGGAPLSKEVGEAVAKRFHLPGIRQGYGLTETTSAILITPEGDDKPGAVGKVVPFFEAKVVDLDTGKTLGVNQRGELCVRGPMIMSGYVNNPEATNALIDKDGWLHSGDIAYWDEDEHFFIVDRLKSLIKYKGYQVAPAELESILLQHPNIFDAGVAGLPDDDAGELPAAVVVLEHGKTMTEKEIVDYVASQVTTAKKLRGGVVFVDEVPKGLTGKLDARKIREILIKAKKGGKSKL
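Purified P. pyralis luciferase, 10 nM final, with Km-level 10 uM D-luciferin and 10 uM ATP in 50 mM Tris acetate pH 7.5, 10 mM Mg acetate, 0.01% Tween-20, 0.05% BSA; 6-point qHTS titration about 60 µM downward; luminescence read.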
SMN2 splice enh: enhancers of SMN2 splice variant expression | AID 1458 | Potency, µM (highest dose often 46.1 µM), hits mostly activators | HEK293 SMN2-luciferase splicing reporter, luminescence, 30-36 h | hit rate 2.8% among 210,000; further: nearly all actives have a fitted effect of over 55% in size
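qHTS luciferase splicing reporter: luminescence rises when SMN2 exon 7 is included in transfected HEK293 cells. Compound exposure lasted 30-36 h at 37C, with 4.5 mM final sodium butyrate as control, followed by a ONE-Glo read.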
Rab9 promoter act: Rab9 promoter activation; Huh7 Rab9 promoter-luciferase reporter, luminescence, 24 h; Potency, µM (highest dose often 9.22 µM), actives largely listed as activators; hit rate 2.8% among 320,000; further: nearly all actives have a fitted effect of over 60% in size
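Cell-based reporter: Huh7 stable for Rab9 promoter-driven luciferase, plated in reduced-serum medium with 10% FBS at 1500 cells/well, compound-treated 24 h at 37 °C, luminescence read after 10 min reagent.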
Luc counter: blocks Kinase-Glo luciferase, a counter-screen artifact; hit rate 0.28% among 200,000; Kinase-Glo luciferase, ATP luminescence, 8 min; Potency, µM (series often up to 38.3 µM), actives largely listed as inhibitors; further: nearly all actives have a fitted effect of over 60% in size
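Compound is pinned into ATP-containing buffer (10 uM ATP, imidazole pH 7.2, 7 mM MgCl2). Kinase-Glo luciferase reagent is then added. Light output is recorded following an 8-min room-temperature incubation.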
ELG1 genotox: inducers of genotoxicity in HEK293T ELG1-luciferase cells; HEK293T ELG1-luciferase reporter, luminescence, 16 h; Potency, µM (top dose mostly 46 µM), usual class: activators; hit rate 1.3% among 330,000; AID 504466; further: nearly all actives have a fitted effect of over 60% in size
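HEK293T cells expressing luciferase-tagged ELG1 were exposed to compound or DMSO vehicle for 16 hr at 37 °C and 5% CO2. Luciferase activity was then measured with ONE-Glo after 30 min at room temperature.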
NPC1 prom act: NPC1 promoter activation; Huh7 NPC1 promoter luciferase reporter, 24 h; Potency, µM (series often up to 9.22 µM), hits mostly activators; hit rate 2.4% among 320,000; further: nearly all actives have a fitted effect of over 60% in size
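Stable NPC1-promoter luciferase Huh7 line; cpd (DMSO) 24 h, 37 °C, 5% CO2; Amplite luciferase reagent 10 min RT; luminescence readout. qHTS format.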
Numbers stand for hits; 0 = inactive; ? = inconclusive; - = not tested or not shown; [ ] = another dose, or the depositor's remark. The call rests on the fitted dose curve; in most records, active means well fitted curve in the direction sought with a large enough effect; inconclusive means small, poorly fitted or top-dose-only effect, or another doubt; inactive means no such curve, though single readings can be large; an effect the other way counts as inactive or inconclusive.

SMILES	FLuc modulator	SMN2 splice enh	Rab9 promoter act	Luc counter	ELG1 genotox	NPC1 prom act
O=c1cc(-c2ccccc2)oc2c(O)c(O)ccc12	-	0	-	0	-	-
CC(=O)NNC(=O)c1sc(=S)n2c1[nH]c(=O)c1sccc12	19µM	0	0	0	0	0
C/C(=N\NC(=O)c1ccccc1O)c1c(O)cc(C)oc1=O	15µM	?	?	0	0	0
Cc1ccccc1Nc1nnc(SCC(=O)NCc2ccco2)s1	0	0	0	0	0	0
C(=N\Nc1nc(-c2ccccn2)nc2ccccc12)/c1ccccc1	11µM	-	0	-	0	0
Cc1cccc(C(=O)Nc2cc(-c3nc4cccnc4s3)ccc2C)c1	0	-	-	-	-	-
Cc1ccc(-c2csc(NC(=O)c3ccc(-c4ccccc4)cc3)n2)o1	4.3µM	0	0	0	18µM	0
CCOC(=O)c1sc(NC(=O)c2cc(-c3ccc(C)cc3)nc3ccccc23)c(C#N)c1C	12µM	0	0	0	0	0
O=C(CN1C(=O)S/C(=C/c2ccccn2)C1=O)N1CCOCC1	0	-	0	-	0	0
COc1cccc(C(=O)Nc2nc3c(s2)CCCC3)c1	1.9µM	-	-	-	-	-
COc1ccc(CC(=O)NCc2nnc(SCC(=O)Nc3ccccc3)n2C)cc1	?	0	0	0	0	0
COc1cccc2sc(N(C)c3ccccc3)nc12	0.85µM	8.9µM	0.5µM	0	1.6µM	1.3µM
Cc1noc(C)c1COC(=O)c1ccc(-c2nc3ccccc3s2)s1	5.4µM	10µM	3.5µM	0	7.3µM	?
CCC1(CC)Nc2ccccc2C(=O)N1c1ccc(OC)cc1	10.7µM	-	2.51µM	-	?	2µM
COc1cccc(NC(=O)CCN2CCN(CCO)CC2)c1	0	0	-	-	-	-
O=C(Cc1ccc([N+](=O)[O-])cc1)NCc1ccccc1Cl	0	0	0	0	0	0
C/C(=N\NC(=O)c1cccc(N/N=C(\C)c2ccco2)c1)c1ccco1	13µM	0	?	0	0	0
Cc1ccc(-c2c(C(=O)N3CCN(c4cccc(C)c4)C(C)C3)oc(=O)c3ccccc23)cc1 (stereo unspecified)	0	0	-	-	-	-
COc1cccc(/C=N/NC(=O)c2ccc([N+](=O)[O-])cc2Cl)c1O	19µM	0	0	0	0	0
COCCCNC(=O)c1ccc2c3c(onc13)-c1ccccc1C2=O	6µM	-	0.71µM	-	0	3.2µM
CC(=O)OCC(=O)Nc1ccc(N=Nc2ccccc2)cc1	12µM	6.3µM	2.8µM	0	23µM	2.8µM
CC1CCN(Cc2c(O)ccc3c(=O)c(-c4nc5ccccc5s4)c(N)oc23)CC1	10.7µM	0	0	0	0	0
CCc1nnc(NS(=O)(=O)c2ccc(N/C=C/C(=O)c3ccc(OC)cc3)cc2)s1	21µM	-	0	0	?	0
C[C@@H]1C(=O)CC2C(C)(C)CCC[C@]2(C)[C@@]1(O)CCc1ccoc1 (stereo partly specified)	-	0	-	0	-	-
O=C(Cc1ccccc1F)Nc1nc(-c2ccc(F)c(F)c2)cs1	13µM	-	?	-	0	0
SMILES	FLuc modulator	SMN2 splice enh	Rab9 promoter act	Luc counter	ELG1 genotox	NPC1 prom act
Cc1cccc(C(=O)NN/C=C/C(=O)c2ccccc2)c1	0	-	0	-	0	0
COc1cc(/C=C/c2ccc3c([N+](=O)[O-])cccc3n2)ccc1OCC(=O)O	3.38µM	-	0	-	0	0
CC(NC(=O)COC(=O)c1cc2ccccc2cc1O)c1ccccc1 (stereo unspecified)	0	-	0	-	0	0
COc1ccc(/C=C/C(=O)c2oc3ccc(F)cc3c2C)cc1	9.53µM	0	0	0	0	0
COC(=O)c1ccc2nc(NC(=O)C(C)C)sc2c1	8.5µM	5.6µM	1.1µM	0	?	2µM
O=C(Nc1cccnc1Cl)c1ccc2c(Cl)c3c(nc2c1)CCC3	0.85µM	?	0.71µM	0	2.3µM	1µM
COc1ccc(-c2noc(CNC(=O)c3ccco3)n2)cc1	0	0	-	-	-	-
Cc1ccc2c(CN(C)Cc3cccc(F)c3)cc(=O)oc2c1	10.7µM	-	0[1.84 µM]	-	?	?
CCCC1=NN2C(=N)/C(=C\c3cc(C)n(Cc4ccccc4)c3C)C(=O)N=C2S1	?	-	0	-	0	0
CCOC(=O)c1c(C)[nH]c(C2=NNC(=Nc3ccccc3)SC2)c1C	12µM	-	2.51µM	-	0	?
O=P(O)(O)O[C@@H]1[C@H](O)[C@H](O)[C@@H](OP(=O)(O)O)[C@H](OP(=O)(O)O)[C@H]1O	-	-	-	0	-	-
Cc1cc(O)c2c(C)c(CC(=O)NCc3ccccc3Cl)c(=O)oc2c1	0	0	-	-	-	-
CCn1c2ccccc2c2cc(NC(=O)N3CCOCC3)ccc21	0[2.3 µM]	?	3.5µM	0	?	?
CC(/C=C/c1ccc(C)o1)=C\C(=O)O	0	0	0	0	0	0
Cc1ccc(-c2cc3ncc4c(n3n2)-c2cc(F)ccc2OC4)cc1	0	0	-	-	-	-
CCN(C(=O)CSc1nc(-c2ccccc2)no1)c1cccc(C)c1	0	0	-	-	-	-
O=c1cc(-c2ccc(O)cc2)oc2ccccc12	10.7µM	?	?	0	?	?
C=CCc1ccccc1OCCn1nnc2ccccc21	0	-	0	-	0	0
NC(=O)c1ccc(NC(=O)CSc2nnc(-c3ccc4c(c3)OCO4)o2)cc1	0	-	0	-	0	0
Cc1ccc(C)c(N(CC(=O)Nc2ccc(-c3nc4ccc(C)cc4s3)cc2)S(C)(=O)=O)c1	0	0	0	0	0	0
CC(C)=CCC/C(C)=C/CC/C(C)=C/CSCC(=O)O	-	0	-	0	-	-
COc1ccc(-c2csc(NC(=O)c3cc(C)oc3C)n2)cc1OC	19µM	-	0	-	0	0
Cc1cccc(Cn2cnc3c(cnn3-c3ccc(Cl)cc3)c2=O)c1	0	0	-	-	-	-
CCc1ccc(-c2cnc3ccccc3n2)cc1NC(=O)CNC(=O)c1ccccc1	2.7µM	-	4µM	-	3.7µM	3.5µM
Nc1c(C(=O)O)cnc2c(-c3ccc(Cl)cc3)cnn12	3µM	11µM	1µM	0	?	1.4µM
SMILES	FLuc modulator	SMN2 splice enh	Rab9 promoter act	Luc counter	ELG1 genotox	NPC1 prom act
CC(=O)c1cc(C#N)c(SCc2ccccc2C#N)nc1C	15µM	0	0	0	0	0
COc1ccc(C(=O)N2c3ccccc3C(=O)OC2c2ccc3c(c2)OCO3)cc1 (stereo unspecified)	19µM	13µM	?	0	0	?
O=C(NC1CC(=O)N(c2ccc(F)cc2)C1)C1CC1 (stereo unspecified)	0	-	-	-	-	-
O=C(CCCCl)Nc1nc(-c2ccc3c(c2)OCCO3)cs1	10.7µM	-	3.16µM	-	5.8µM	3.55µM
c1ccc2nc(-c3nc4ccccc4[nH]3)ccc2c1	0.3µM	0.4µM	0.63µM	8.9µM	-	2.8µM
Cn1cccc1/C=C1\SC(=O)N(c2ccccc2)C1=O	2.39µM	11.2µM	0.708µM	0	?	2µM
COc1ccc(CNC(=O)c2cc3oc4ccccc4c3n2C)cc1OC	0	?	-	-	-	-
COc1cc(-c2nnc(CSc3nnc(Nc4ccc(C(C)C)cc4)s3)o2)cc(OC)c1OC	5.4µM	?	0	0	0	0
